Results from the supplement of paper PMC4723716.
± gives the uncertainty stated by the source. The full ranking holds about 9,900 compounds; the median of “viability index relative to DMSO control” is about 1, and the lowest 2% start at about 0.85. Many of the other results were omitted from the sample, so the lowest values are more common in it than they were.

System: Plasmodium falciparum NF54 stage V gametocytes
Test: viability index relative to DMSO control (fraction); higher = less gametocyte killing
Details: 2.5 µM, incubation time: 72 h
Outline: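 Compound at 2.5 µM was incubated for 72 hr at 37°C under low oxygen with P. falciparum NF54 stage V gametocytes (0.75% gametocytemia, 1.25% hematocrit, 10 µl, serum-free screening medium) in 1,536-well plates. Staining used 3 µl of 2.5 µM MitoTracker Red CMXRos plus 0.13% saponin for one to two hours, and red particles of 20–70 µm2 were counted in one imaged field per well. Each viability index is that count relative to the plate mean of solvent-only wells.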

[1] = library set: Broad Institute DOS

Row | Structure (SMILES) | viability index [1] | viability index (library set: Broad Institute Blood Stage)
1 | COc1ccc(S(=O)(=O)Nc2ccc3c(c2)CC(=O)N([C@@H](C)CO)C[C@@H](C)[C@H](CN(C)Cc2ccc(C(=O)Nc4ccccc4N)cc2)O3)cc1 | 0.836 ± 0.077 | –
2 | N#Cc1cccc(-c2ccc3c(c2)[C@H]2[C@H](CCN2S(=O)(=O)c2ccc(F)cc2)[C@H](CO)N3)c1 | 1.09 ± 0.017 | –
3 | OC[C@H]1[C@@H](c2ccc(-c3cccc(F)c3)cc2)[C@@H]2CN(Cc3cncnc3)CCCCN12 | 0.963 ± 0.1 | –
4 | CCCNC(=O)N1CC(=O)N2[C@H](CO)[C@H](c3ccc(C#Cc4cccc(OC)c4)cc3)[C@@H]2C1 | 1.02 ± 0.062 | –
5 | CCc1csc(N2[C@H](CO)[C@H](c3ccccc3)[C@@H]2CN(C)C(=O)C2CCC2)n1 | 1.03 ± 0.059 | –
6 | CCCNC(=O)Nc1ccc2c(c1)OC[C@H](C)N(Cc1cncnc1)C[C@@H](C)[C@H](OC)CN(C)C2=O | 0.989 ± 0.014 | –
7 | O=C(NC[C@H]1[C@H](c2ccccc2)[C@@H](CO)N1Cc1ccccn1)C1CCCC1 | 0.9562 ± 0.0077 | –
8 | O=C(Nc1cccc(Cl)c1)N1C[C@H]2[C@@H](c3ccccc31)[C@@H](CO)N2Cc1cccnc1 | 1.06 ± 0.092 | –
9 | C[C@@H]1CCCn2cc(nn2)COCCNC1=O | 0.994 ± 0.094 | –
10 | COc1ccccc1C#Cc1ccc([C@H]2[C@@H](C#N)N(C(=O)C3CCC3)[C@H]2CO)cc1 | 0.846 ± 0.07 | –
11 | COc1ccc2c3c([C@H](CO)NC[C@]33CN(Cc4ccc(cc4)-c4ccccn4)C3)n(C)c2c1 | 0.934 ± 0.11 | –
12 | Cc1ccccc1-c1ccc2c(c1)O[C@H](CN(C)C(=O)Nc1ccc(C(F)(F)F)cc1)[C@H](C)CN([C@H](C)CO)S2(=O)=O | 0.988 ± 0.082 | –
13 | O=C(C[C@H]1CC[C@@H]2[C@H](COC[C@H](O)CN2Cc2ccc3c(c2)OCO3)O1)N1CCCCC1 | 1.01 ± 0.072 | –
14 | C[C@@H]1CN([C@@H](C)CO)C(=O)c2cccc(NC(=O)NC3CCCCC3)c2O[C@@H]1CN(C)Cc1ccc(C(F)(F)F)cc1 | 0.813 ± 0.08 | –
15 | COc1ccc(C(=O)Nc2ccc3c(c2)C(=O)N(C)[C@H]2CC[C@H](CC(=O)NCC4CC4)O[C@H]2CO3)cc1 | 0.823 ± 0.15 | –
16 | COc1ccc(C(=O)Nc2ccc3c(c2)C(=O)N(C)[C@@H]2CC[C@@H](CC(=O)NCC4CC4)O[C@H]2CO3)cc1 | 0.932 ± 0.15 | –
17 | C[C@H](CO)N1C[C@H](C)[C@H](CN(C)C(=O)C2CCCCC2)Oc2ncc(C#Cc3cccc(F)c3)cc2C1=O | – | 0.62 ± 0.074
18 | N#C[C@H]1[C@@H](c2ccc(-c3cccnc3)cc2)[C@@H](CO)N1C(=O)C1CCOCC1 | 1.07 ± 0.031 | –
19 | COc1ccc(S(=O)(=O)Nc2ccc3c(c2)CC(=O)N([C@H](C)CO)C[C@H](C)[C@@H](CN(C)Cc2ccc(C(=O)Nc4ccccc4N)cc2)O3)cc1 | 1 ± 0.027 | –

Row | Structure (SMILES) | viability index [1] | viability index (library set: Broad Institute Blood Stage)
20 | COc1ccc(C#Cc2cccc(-c3nc(C(=O)N4CCN(Cc5ccccc5)CC4)cc4c3[C@H](CCO)N(S(=O)C(C)(C)C)C4)c2)cc1OC (some centres undefined) | 1.04 ± 0.11 | –
21 | C[C@@H]1CCn2cc(nn2)COC[C@H](C)NC1=O | 1.06 ± 0.018 | –
22 | C[C@H](CO)N1C[C@H](C)[C@@H](CN(C)S(=O)(=O)c2cn(C)cn2)Oc2cc(C#Cc3cccc(F)c3)ccc2S1(=O)=O | 1.05 ± 0.09 | –
23 | CCCC(=O)N1CC[C@@]2(CC1)CN(Cc1ccc(Cl)cc1)[C@@H](CO)c1[nH]c3cc(OC)ccc3c21 | 0.795 ± 0.039 | –
24 | O=C(Nc1cccc(F)c1)N1CCCCN2[C@@H](CO)[C@@H](c3ccc(C#Cc4cccnc4)cc3)[C@@H]2C1 | 0.979 ± 0.089 | –
25 | Cc1noc(C)c1S(=O)(=O)Nc1ccc2c(c1)CC(=O)N([C@@H](C)CO)C[C@@H](C)[C@@H](CN(C)Cc1ccc(Oc3ccccc3)cc1)O2 | 0.851 ± 0.12 | –
26 | C[C@H](CO)N1C[C@H](C)[C@@H](CN(C)CC2CC2)OCCCC[C@H](C)Oc2ccc(NC(=O)c3ccccc3)cc2C1=O | 1.07 ± 0.02 | –
27 | COc1ccccc1NC(=O)N1C[C@@H]2N[C@H](C1)[C@H]2c1ccc(/C=C/c2ccccc2)cc1 | 0.976 ± 0.048 | –
28 | CO[C@H]1CC[C@@H]2CCOc3c(C#N)cccc3C(=O)N(C)C[C@H](OC)[C@@H](C)C(=O)N(C)C[C@@H]1O2 | 1.01 ± 0.033 | –
29 | N#C[C@H]1[C@H](c2ccc(C#Cc3ccccc3F)cc2)[C@@H](CO)N1C(=O)c1cccnc1 | 1.02 ± 0.033 | –
30 | COc1ccc2c3c([C@@H](CO)N(Cc4nccs4)C[C@]33CCN(CC4CCCC4)CC3)n(C)c2c1 | 0.848 ± 0.029 | –
31 | N#C[C@@H]1[C@@H](c2ccccc2-c2ccccc2)[C@H](CO)N1C(=O)Cc1ccncc1 | 1.1 ± 0.2 | –
32 | Cc1ccccc1-c1ccc([C@H]2[C@@H](CO)N3CCCCN(S(=O)(=O)Cc4ccccc4)C[C@@H]23)cc1 | 0.991 ± 0.063 | –
33 | COc1ccccc1-c1ccc([C@@H]2[C@@H](C#N)N(C(=O)c3cccnc3)[C@@H]2CO)cc1 | 1.06 ± 0.063 | –
34 | CO[C@@H]1CN(C)C(=O)c2cc(NC(=O)Nc3cc(F)ccc3F)ccc2OC[C@@H](C)NC[C@H]1C | 1.105 ± 0.0072 | –
35 | CC(C)(C)[S@@](=O)N1Cc2cc(C(=O)NC3CCC3)nc(-c3cccc(-c4ccccc4F)c3)c2[C@H]1CCO | 1.02 ± 0.012 | –
36 | Cc1ccccc1-c1ccc([C@H]2[C@H](CO)N3CCCCN(S(=O)(=O)Cc4ccccc4)C[C@@H]23)cc1 | 0.924 ± 0.034 | –
37 | C/C=C/c1ccc([C@@H]2[C@H](CO)N3CCCCN(S(=O)(=O)c4ccc(OC)cc4)C[C@@H]23)cc1 | 1.03 ± 0.014 | –
38 | COc1cccc(S(=O)(=O)N2CCCCN3[C@@H](CO)[C@@H](c4ccc(C#CCC(C)C)cc4)[C@@H]3C2)c1 | 0.393 ± 0.021 | –
